Experimental data as given in the supplement of paper PMC6897291.

Test system: RIVA
Assay: growth inhibition by drug alone (1 - RLU/untreated control) (fraction); higher = stronger inhibition
Settings: 177Lu-lilotomab satetraxetan 0 ug/ml
Method: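 RIVA (RI-1) ABC-DLBCL cells were pretreated or not for 18 h with 0.5 ug/ml 177Lu-lilotomab satetraxetan (600 MBq/mg), washed and seeded (3000 cells/well) on 384-well plates pre-printed with the Selleck Cambridge Cancer Compound library. Viability was read by RealTime-Glo luminescence on days 3-6 after seeding. Effect = 1 - RLU/mean RLU of the 48 untreated no-drug control wells per plate; Bliss score = (M-E)/(1-Fa).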

SMILES	growth inhibition by drug alone (10 nM, time (day): 3)	growth inhibition by drug alone (10 nM, time (day): 4)	growth inhibition by drug alone (10 nM, time (day): 5)	growth inhibition by drug alone (10 nM, time (day): 6)	growth inhibition by drug alone (100 nM, time (day): 3)	growth inhibition by drug alone (100 nM, time (day): 4)	growth inhibition by drug alone (100 nM, time (day): 5)	growth inhibition by drug alone (100 nM, time (day): 6)
CC(O)(CS(=O)(=O)c1ccc(F)cc1)C(=O)Nc1ccc(C#N)c(C(F)(F)F)c1 (stereo not given) [Bicalutamide (Casodex)]	0.121	0.0197	-0.0376	-0.206	0.0203	-0.00253	-0.0289	-0.0827
O=P1(N(CCCl)CCCl)NCCCO1 (stereo not given) [Cyclophosphamide monohydrate]	-0.165	-0.182	-0.227	-0.326	0.0466	-0.0413	-0.0801	-0.114
N[C@@H](Cc1ccc(N(CCCl)CCCl)cc1)C(=O)O [Melphalan]	-0.0205	0.000425	-0.0866	-0.459	-0.259	-0.175	-0.164	-0.265
C=C1C[C@@H]2[C@H](CC[C@]3(C)C(=O)CC[C@@H]23)[C@@]2(C)C=CC(=O)C=C12 [Exemestane]	0.0187	0.00346	-0.0171	-0.272	-0.247	-0.223	-0.21	-0.228
C[C@]12CCC(=O)C(O)=C1CC[C@@H]1[C@@H]2CC[C@]2(C)C(=O)CC[C@@H]12 [Formestane]	-0.227	-0.249	-0.286	-0.391	-0.322	-0.306	-0.36	-0.445
